Results taken from PubChem BioAssay (NCATS).
Values joined by “and” are separate entries in the source; they are usually repeats but may differ in a detail not shown here. Identical values can stand only once. Unmarked numbers belong to inactive results. Results filed as inconclusive are left out. Where a call stands in place of a potency, no number is given. Active and inactive are the calls of the source. Unless noted, calls follow the shape of the dose curve; as a rule, active = well fitted curve in the direction sought with a large enough effect; inconclusive = small, poorly fitted or top-dose-only effect, or another doubt; inactive = no such curve, though single readings can be large; an effect the other way counts as inactive or inconclusive.

What was measured:
Hek293T = test: Primary qHTS to identify gynecologic anti-cancer compounds using libraries of approved drugs and bioactive compounds (AID 1345084); conditions: Gynecologic cancer cell panel viability, ATPlite luminescence, 48 h, control line for the selectivity index; series mostly up to 57.5 µM; also: nearly all actives have a fitted effect of over 55% in size; also: potency is read from the fitted curve at half-maximal effect
Summary of the method: (§1)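 Cells, 1,000 per well, plated 16 h, then exposed 48 h at 37 C to compounds. Viability by ATPlite luminescence after 15 min at room temperature.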

JEG-3 = test: as above; conditions: Gynecologic cancer cell panel viability, ATPlite luminescence, 48 h; series mostly up to 57.5 µM
Summary of the method: as §1

OV90 = test: as above; conditions: Gynecologic cancer cell panel viability, ATPlite luminescence, 48 h; series mostly up to 57.5 µM
Summary of the method: as §1

PA-1 = test: as above; conditions: Gynecologic cancer cell panel viability, ATPlite luminescence, 48 h; series mostly up to 57.5 µM
Summary of the method: as §1

SKOV3 = test: as above; conditions: Gynecologic cancer cell panel viability, ATPlite luminescence, 48 h; series mostly up to 57.5 µM
Summary of the method: as §1

Tov-21-G = test: as above; conditions: Gynecologic cancer cell panel viability, ATPlite luminescence, 48 h; series mostly up to 57.5 µM
Summary of the method: as §1

Tov112D = test: as above; conditions: Gynecologic cancer cell panel viability, ATPlite luminescence, 48 h; series mostly up to 57.5 µM
Summary of the method: as §1

[1] = Drug repurposing screens with cells derived from glioblastoma tumor samples (AID 1345199); conditions: GBM patient neurospheres viability, ATP luminescence, 48 h; also: nearly all actives have a fitted effect of over 40% in size; also: potency is read from the fitted curve at half-maximal effect
Summary of the method: (§2)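 Four patient lines of CD133+ GBM neurospheres were screened at several concentrations; hits were retested in those lines plus three slower-growing GBM lines, using 48-hour treatment and ATP-based viability.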

astro = test: as above; conditions: viability, ATP luminescence, 48 h; series mostly up to 45.9 µM
Summary of the method: as §2

[2] = biological target: Nuclear receptor subfamily 1 group I member 2 (Rattus norvegicus) (UniProt Q9R1A7); test: qHTS assay for small molecule activators of the rat pregnane X receptor (rPXR) signaling pathway (AID 651751; call rule not given here); conditions: rPXR reporter cells, luciferase (One-Glo), 24 h
Nuclear receptor subfamily 1 group I member 2 (Rattus norvegicus), sequence (Q9R1A7 whole entry, looked up): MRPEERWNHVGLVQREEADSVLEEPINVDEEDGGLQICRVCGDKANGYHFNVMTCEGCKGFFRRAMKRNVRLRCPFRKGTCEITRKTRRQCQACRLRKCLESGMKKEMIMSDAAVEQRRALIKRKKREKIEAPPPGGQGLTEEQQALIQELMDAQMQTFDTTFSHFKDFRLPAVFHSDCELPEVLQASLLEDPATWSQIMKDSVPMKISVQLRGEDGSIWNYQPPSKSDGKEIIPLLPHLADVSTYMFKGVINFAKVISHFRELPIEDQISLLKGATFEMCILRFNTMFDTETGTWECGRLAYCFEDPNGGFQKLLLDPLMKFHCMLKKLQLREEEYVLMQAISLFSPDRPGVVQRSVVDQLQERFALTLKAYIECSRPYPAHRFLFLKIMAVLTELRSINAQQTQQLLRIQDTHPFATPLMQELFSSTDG

[3] = qHTS assay for small molecule activators of the human pregnane X receptor (PXR) signaling pathway (AID 720659; call rule not given here)
[4] = at 45.9 µM (top of the series), tumour line B
[5] = at 45.9 µM (top of the series), tumour line D
[6] = at 46.1 µM (top of the series), tumour line C
[7] = at 21.2 µM (top of the series), tumour line B
[8] = at 46 µM (top of the series), tumour line A
[9] = at 20 µM (top of the series), tumour line C
[10] = at 21.2 µM (top of the series), tumour line D

Structure (SMILES)	Potency (Hek293T)	Potency (JEG-3)	Potency (OV90)	Potency (PA-1)	Potency (SKOV3)	Potency (Tov-21-G)	Potency (Tov112D)	activity, negative = cell killing [1, 4]	activity, negative = cell killing [1, 5]	activity, negative = cell killing [1, 6]	Potency (astro)	activity, negative = cell killing [1, 7]	activity, negative = cell killing ([1]; at 21.3 µM (top of the series), tumour line A)	activity, negative = cell killing [1, 8]	activity, negative = cell killing [1, 9]	activity, negative = cell killing [1, 10]	max response [2]	outcome [3]
O=C(NCCO[N+](=O)[O-])c1cccnc1	inactive	inactive	inactive	inactive	inactive	inactive	inactive	-0.47%	-18.1%	-10.1%	inactive	–	–	–	–	–	–	–
N=C(N=C(N)N)N1CCOCC1	inactive	inactive	inactive	inactive	inactive	inactive	inactive	–	–	–	inactive	4.28%	-14.6%	–	–	–	–	–
CCC1=C(C)CN(C(=O)NCCc2ccc(S(=O)(=O)NC(=O)NC3CCC(C)CC3)cc2)C1=O (stereo not drawn)	inactive	inactive	inactive	inactive	–	inactive	inactive	4.42%	-28.4%	-8.33%	inactive	–	–	–	–	–	–	–
CC(C)c1ccc2oc3nc(N)c(C(=O)O)cc3c(=O)c2c1	7.08 µM (active)	7.94 µM (active)	6.31 µM (active)	5.62 µM (active)	7.08 µM (active)	5.01 µM (active)	7.94 µM (active)	–	–	–	1.78 µM (active)	–	–	–	–	–	–	–
CCc1nc(N)nc(N)c1-c1ccc(Cl)cc1	7.94 µM (active)	inactive	7.94 µM (active)	7.94 µM (active)	inactive	3.16 µM (active)	14.1 µM (active)	–	–	–	inactive	–	–	–	–	–	–	–
COCCCOc1ccnc(CS(=O)c2nc3ccccc3[nH]2)c1C (stereo not drawn)	inactive	inactive	inactive	inactive	inactive	inactive	inactive	–	–	–	22.4 µM (active)	–	–	–	–	–	–	–
CCC[C@@H]1C[C@@H](C(=O)N[C@@H]([C@H]2O[C@H](SC)[C@H](O)[C@@H](O)[C@H]2O)[C@@H](C)O)N(C)C1	inactive	inactive	inactive	inactive	–	inactive	inactive	-4.01%	5.06%	3.06%	inactive	–	–	-2.05%	–	–	–	–
COc1c(O)cc2c(c1O)[C@@H]1O[C@H](CO)[C@@H](O)[C@H](O)[C@H]1OC2=O	inactive	inactive	inactive	inactive	inactive	inactive	inactive	–	–	–	inactive	-10.4%	–	–	-10.5%	-25.7%	–	–
S=c1nc[nH]c2nc[nH]c12	15.8 µM (active)	3.55 µM (active)	7.08 µM (active)	3.16 µM (active)	inactive	3.16 µM (active)	8.91 µM (active)	–	–	–	inactive	–	–	–	–	–	–	–
CC1(C)NC(=O)N(c2ccc([N+](=O)[O-])c(C(F)(F)F)c2)C1=O	inactive	inactive	inactive	inactive	inactive	inactive	inactive	–	–	–	–	–	–	–	–	–	-9.05%	inactive
CC(=O)NC[C@H]1CN(c2ccc(N3CCOCC3)c(F)c2)C(=O)O1	inactive	inactive	inactive	inactive	inactive	–	inactive	-14.6%	-26.2%	15.8%	inactive	–	–	–	–	–	–	–
N[C@@H](Cc1cc(I)c(Oc2cc(I)c(O)c(I)c2)c(I)c1)C(=O)O	inactive	inactive	inactive	inactive	inactive	inactive	inactive	-5.58%	-1.99%	-6.06%	–	–	–	–	–	–	4.68%	–
O=C(O)c1cccc(-c2noc(-c3ccccc3F)n2)c1	4.47 µM (active) and 7.08 µM (active)	7.94 µM (active) and 11.2 µM (active)	12.6 µM (active)	3.55 µM (active) and 7.94 µM (active)	10 µM (active) and 12.6 µM (active)	5.01 µM (active) and 8.91 µM (active)	7.94 µM (active) and 10 µM (active)	–	–	–	2.51 µM (active)	–	–	–	–	–	–	–
Cc1ccc(S(=O)(=O)NC(=O)NN2CC3CCCC3C2)cc1 (stereo not drawn)	inactive	inactive	inactive	inactive	inactive	inactive	inactive	–	–	–	inactive	-4.46%	–	–	-7.38%	-18.4%	–	–
CS(=O)(=O)OCCCCOS(C)(=O)=O	inactive	inactive	inactive	inactive	–	inactive	inactive	-4.65%	-5.18%	-0.778%	inactive	–	–	-16.3%	–	–	1.78% and 1.87% and -0.923%	–
CCOC(=O)c1c(C)n(C)c2ccc(O)cc12	inactive	inactive	inactive	inactive	inactive	inactive	inactive	-14.1%	-23.4%	–	inactive	–	–	–	–	–	–	–
COCCCN1CCC(NC(=O)c2cc(Cl)c(N)c3c2OCC3)CC1	inactive	inactive	inactive	inactive	–	inactive	inactive	–	–	–	–	–	–	–	–	–	–	–
CN(c1nccc(=O)[nH]1)C1CCN(c2nc3ccccc3n2Cc2ccc(F)cc2)CC1	inactive	inactive	inactive	inactive	inactive	inactive	inactive	-7.08%	-20%	-6.39%	inactive	–	–	–	–	–	–	–
